Screening data as filed in PubChem BioAssay.
In the library only some 2.5% were active in any assay of this set; here they are far more common.
rCAG binder = r(CAG) repeat RNA binding; 1.3% of 370,000 active; TO-PRO-1 dye displacement fluorescence; inhibition, % at 3 µM;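 active = inhibition above the plate cutoff, the mean of all test compounds on that plate plus 3 SD, cut at about 35% in these data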;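 also: 0% = DMSO alone and 100% = 100 µM mitoxantrone as full dye displacement; higher means more dye released from RNA so lower well fluorescence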
PG9 binder = PG9 antibody binding by small molecule | TR-FRET gp120-PG9 antibody binding | 0.43% of 360,000 active | inhibition, % at 6.7 µM | AID 624416; in the data active = inhibition above about 8.5%
Exocytosis inh = blocks lytic granule exocytosis. TALL-104 LAMP-1 surface exposure, flow cytometry; cells stimulated with thapsigargin and PMA. inhibition, % at 10 µM. 0.66% of 360,000 active;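 active = inhibition above about 55%, limit read from the data; inconclusive = no clear call, values can overlap the other calls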
ABCB6 inh MLPCN = human ABCB6 transporter inhibition | Q9NP58 | K562-ABCB6 porphyrin accumulation, flow cytometry, 1 h; active compounds read low | 0.19% of 360,000 active | fluorescence ratio to DMSO, % at 10 µM;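 active = fluorescence ratio to DMSO below 75%, the collection mean minus 3 SD; inconclusive = too few cells collected in the well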;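 also: signal is porphyrin accumulated inside mitochondria; 100% equals median channel fluorescence of DMSO control wells; lower ratio means ABCB6 inhibition with less porphyrin fluorescence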
Target sequence (Q9NP58 whole entry, looked up): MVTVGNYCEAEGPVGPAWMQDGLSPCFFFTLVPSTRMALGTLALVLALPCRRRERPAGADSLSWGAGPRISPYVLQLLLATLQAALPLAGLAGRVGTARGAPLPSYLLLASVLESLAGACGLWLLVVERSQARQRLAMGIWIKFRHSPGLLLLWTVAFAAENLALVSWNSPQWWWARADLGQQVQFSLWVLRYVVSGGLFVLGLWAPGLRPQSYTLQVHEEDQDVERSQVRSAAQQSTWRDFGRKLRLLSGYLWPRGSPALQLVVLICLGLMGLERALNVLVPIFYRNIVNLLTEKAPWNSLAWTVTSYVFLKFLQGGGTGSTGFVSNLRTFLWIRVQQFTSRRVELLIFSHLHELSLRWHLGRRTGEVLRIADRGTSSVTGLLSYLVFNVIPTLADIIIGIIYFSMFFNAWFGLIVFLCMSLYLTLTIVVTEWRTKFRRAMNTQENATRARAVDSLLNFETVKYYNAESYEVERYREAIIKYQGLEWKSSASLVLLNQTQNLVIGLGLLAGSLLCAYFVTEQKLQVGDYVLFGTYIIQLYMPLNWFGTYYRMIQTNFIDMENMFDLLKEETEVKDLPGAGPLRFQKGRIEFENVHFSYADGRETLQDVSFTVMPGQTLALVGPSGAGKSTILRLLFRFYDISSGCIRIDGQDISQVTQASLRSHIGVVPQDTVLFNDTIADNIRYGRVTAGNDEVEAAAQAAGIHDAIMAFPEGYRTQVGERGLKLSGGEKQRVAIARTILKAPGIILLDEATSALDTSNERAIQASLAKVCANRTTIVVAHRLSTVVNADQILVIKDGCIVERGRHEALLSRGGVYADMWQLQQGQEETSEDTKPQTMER
rCAG binder conf = r(CAG) RNA repeat binding, confirmation | shares compounds with rCAG binder | TO-PRO-1 dye displacement fluorescence | inhibition, % at 3 µM | 70% of 4,300 active;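 active = inhibition above a per-plate cutoff, the mean inhibition of sample wells plus 3 SD, cut at about 35% in these data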;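 also: loss of TO-PRO-1 fluorescence as compound displaces dye from 1x1 AA loop RNA; 0% = DMSO only wells and 100% = 100 µM mitoxantrone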
DNA CAG counter = counter-screen for rCAG RNA binders: DNA CAG dye complex inhibitors; d(CAG) DNA oligo TO-PRO-1 dye displacement, fluorescence; shares compounds with rCAG binder; 94% of 4,300 active; AID 652068; inhibition, % at 3 µM;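 active = inhibition above its plate's cutoff, the mean test-well inhibition plus 3 SD, cut at about 4.8% in these data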;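 also: 0% = DNA dye mix with DMSO and 100% = 100 µM mitoxantrone; hits displace the dye from DNA and so lower well fluorescence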
* hit, by the source's call.

Results for O=[N+]([O-])c1ccc2[nH]cc(S(=O)(=O)N3CCN(c4cccc(Cl)c4)CC3)c2c1 ?
rCAG binder: 43.1*; PG9 binder: 0.3; Exocytosis inh: 21.4; ABCB6 inh MLPCN: 100.0; rCAG binder conf: 37.2*; DNA CAG counter: 20.1*

How did O=C(O)c1ccccc1NS(=O)(=O)c1ccc(NNC(=S)Nc2ccc(OC(F)F)cc2)c([N+](=O)[O-])c1 do in these assays?
rCAG binder: 101.0*; PG9 binder: -4.0; Exocytosis inh: -1.1; ABCB6 inh MLPCN: 96.0; rCAG binder conf: 95.2*; DNA CAG counter: 80.3*

What do the screens show for `Cc1ccc(S(=O)(=O)N2[C@@H](c3ccc(C(C)C)cc3)C(C(=O)O)=C[C@H]2C(C)(C)C)cc1`?
rCAG binder: 69.0*; PG9 binder: 1.4; Exocytosis inh: -1.7; ABCB6 inh MLPCN: 97.0; rCAG binder conf: 58.9*; DNA CAG counter: 22.6*

Results for O=C(O)CSc1cc(C(=O)c2cc(F)ccc2O)cn2c(=O)c3c(-c4ccccc4)csc3nc12 ?
rCAG binder: 84.6*; PG9 binder: -1.5; Exocytosis inh: 13.4; ABCB6 inh MLPCN: 107.0; rCAG binder conf: 90.4*; DNA CAG counter: 70.2*

What do the screens show for `COc1ccc(NC(=O)/C(C#N)=C\c2ccc(Br)o2)cc1`?
rCAG binder: 7.8; PG9 binder: -0.2; Exocytosis inh: -3.0; ABCB6 inh MLPCN: 101.0

Results for COCCN1C(=O)Cc2c1nc(N)c1c(N)nc(N3CCN(c4ccc(F)cc4)CC3)c(C#N)c21 ?
rCAG binder: 37.6*; PG9 binder: -1.6; Exocytosis inh: -2.6; ABCB6 inh MLPCN: 91.0; rCAG binder conf: 21.8; DNA CAG counter: 14.8*

How did Cc1cc(-c2n[nH]c(=S)n2N=Cc2ccc(-c3ccccc3)cc2)n[nH]1 do in these assays?
rCAG binder: 41.5*; rCAG binder conf: 35.3*; DNA CAG counter: 8.9*

How did CC(=O)NS(=O)(=O)c1ccc(NC(=O)c2cc(-c3ccc(C)cc3)nc3ccccc23)cc1 do in these assays?
rCAG binder: 53.5*; PG9 binder: -0.8; Exocytosis inh: -7.7; ABCB6 inh MLPCN: 100.0; rCAG binder conf: 35.3*; DNA CAG counter: 9.3*

What do the screens show for `O=C(O)CCN1C(=O)c2ccc(NC(=O)c3cccs3)cc2C1=O`?
rCAG binder: 1.1; PG9 binder: 2.2; Exocytosis inh: -1.5; ABCB6 inh MLPCN: 99.0

What do the screens show for `O=S(=O)(/N=C(/Nc1ccc(Cl)cc1Cl)c1ccccc1)c1cccs1`?
rCAG binder: 2.9; PG9 binder: 0.4; Exocytosis inh: -3.3; ABCB6 inh MLPCN: 93.0

Results for O=C(O)CSc1nnc2c(n1)[nH]c1ccccc12 ?
rCAG binder: 2.7; PG9 binder: -2.7; Exocytosis inh: 1.2; ABCB6 inh MLPCN: 105.0

Results for O=c1cc(CSc2ccc(Cl)cc2)[nH]c2[nH]n(-c3ccccc3)c(=O)c12 ?
rCAG binder: 55.5*; PG9 binder: -0.9; Exocytosis inh: 0.3; ABCB6 inh MLPCN: 98.0; rCAG binder conf: 35.8*; DNA CAG counter: 12.9*

Results for COc1ccc(NC(=O)c2c(-c3ccccc3Cl)noc2C)c(OC)c1 ?
rCAG binder: -1.8; PG9 binder: 0.8; Exocytosis inh: 11.6; ABCB6 inh MLPCN: 97.0

What do the screens show for `Cc1cccc(NC(=S)NC(=O)/C=C/c2ccco2)c1`?
rCAG binder: 36.6*; PG9 binder: 0.9; Exocytosis inh: -1.5; ABCB6 inh MLPCN: 124.0; rCAG binder conf: 29.4; DNA CAG counter: 14.4*

Results for CCC(NC(=O)CCc1c(C)c2cc3c(-c4ccccc4)coc3cc2oc1=O)C(=O)O (stereo unspecified) ?
rCAG binder: 37.4*; PG9 binder: 0.8; Exocytosis inh: -8.8; ABCB6 inh MLPCN: 99.0; rCAG binder conf: 42.4*; DNA CAG counter: 9.4*

Results for NS(=O)(=O)c1ccc(NC(=S)NC(=O)/C=C/c2ccco2)cc1 ?
rCAG binder: 39.6*; PG9 binder: -3.3; Exocytosis inh: -0.8; ABCB6 inh MLPCN: 100.0; rCAG binder conf: 23.5; DNA CAG counter: 10.8*

What do the screens show for `CCC(Oc1ccccc1)C(=O)Nc1ccc(S(=O)(=O)Nc2cnc3ccccc3n2)cc1` (stereo unspecified)?
rCAG binder: 58.3*; PG9 binder: 1.7; Exocytosis inh: 1.0; ABCB6 inh MLPCN: 100.0; rCAG binder conf: 45.9*; DNA CAG counter: 13.2*

Results for O=C(NC1CCCCN(Cc2cccc(Cl)c2)C1=O)c1ccc(F)c(F)c1 (stereo unspecified) ?
rCAG binder: 1.1

Results for COc1cc(C(=O)NNC(=S)NCc2ccco2)cc(OC)c1OC ?
rCAG binder: -2.0; PG9 binder: -0.2; Exocytosis inh: 6.3; ABCB6 inh MLPCN: 97.0

How did O=S(=O)(Nc1nccs1)c1ccc(NCc2cc(Br)cc(Br)c2O)cc1 do in these assays?
rCAG binder: 57.7*; PG9 binder: -0.1; Exocytosis inh: -1.6; ABCB6 inh MLPCN: 97.0; rCAG binder conf: 40.6*; DNA CAG counter: 14.0*

How did Cc1cc(C(=O)O)ccc1-c1ccc(/C=C2\SC(=O)N(CC(=O)Nc3ccc4c(c3)OCO4)C2=O)o1 do in these assays?
rCAG binder: 11.4; PG9 binder: -1.9; Exocytosis inh: 27.4; ABCB6 inh MLPCN: 94.0

Results for COc1ccc(NC(=O)COC(=O)c2ccc(-n3cnnn3)cc2)cc1Cl ?
rCAG binder: 10.4; PG9 binder: 4.6; Exocytosis inh: -2.6; ABCB6 inh MLPCN: 95.0

How did Cc1nc2c(C(=O)N3CCN(c4ccccn4)CC3)cnn2c(C)c1Cc1cccc(Cl)c1 do in these assays?
rCAG binder: -3.2; PG9 binder: 0.2; Exocytosis inh: -2.9; ABCB6 inh MLPCN: 91.0

How did COc1cc(/C=C2\SC(=S)N(NS(=O)(=O)c3ccc(C)cc3)C2=O)ccc1O do in these assays?
rCAG binder: 45.5*; PG9 binder: -10.1; Exocytosis inh: 3.1; ABCB6 inh MLPCN: 112.0; rCAG binder conf: 30.3; DNA CAG counter: 9.9*

What do the screens show for `O=[N+]([O-])c1ccccc1S(=O)(=O)Nc1nc2ccccc2s1`?
rCAG binder: 9.6; PG9 binder: 0.1; Exocytosis inh: -1.9; ABCB6 inh MLPCN: 95.0

Results for COc1ccccc1NC(=O)c1ccc(N2CC3CC(C2)c2cccc(=O)n2C3)c(NC(=O)c2ccncc2)c1 (stereo unspecified) ?
rCAG binder: 3.3; PG9 binder: -0.7; Exocytosis inh: -1.2; ABCB6 inh MLPCN: 99.0

Results for Cc1cc(NS(=O)(=O)c2ccc(NC(=O)CSc3nnc(-c4ccncc4)n3-c3ccccc3)cc2)nc(C)n1 ?
rCAG binder: 9.5

Results for O=C(CSc1nnc(-c2ccco2)c(-c2ccco2)n1)c1ccccc1 ?
rCAG binder: 74.6*; PG9 binder: -3.2; Exocytosis inh: 6.5; ABCB6 inh MLPCN: 105.0; rCAG binder conf: 57.5*; DNA CAG counter: 26.4*

Results for C=CCOc1ccc(Br)cc1/C=C1\NC(=S)N(C(C)=O)C1=O ?
rCAG binder: 65.8*; PG9 binder: 1.5; Exocytosis inh: 0.5; ABCB6 inh MLPCN: 106.0; rCAG binder conf: 48.7*; DNA CAG counter: 15.2*
